Assay outcomes from PubChem.
Spn MK inh = inhibitors of Streptococcus pneumoniae mevalonate kinase; purified MK, PK/LDH-coupled NADH absorbance 340 nm; inhibition, % at 10 µM; actives 0.48% (n = 65,000);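 active means ranked among the strongest by inhibition in the single 10 µM screen, a fixed top-ranked set picked for dose follow-up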
NADH enzymes = inhibitors of enzymes used to reach an NAD/NADH endpoint | coupled PK/LDH NADH assays, four targets | IC50, µM (highest dose often 10 µM), inactives show at the top dose inhibition | actives 0.02% (n = 65,000) | AID 774;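 active means single-dose screening hits from any of four coupled enzyme assays that gave an IC50 when retested across doses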;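 further: the DPM-DC format reads NADH fluorescence rather than 340 nm absorbance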
Fluor 339 460 = intrinsic fluorescence of library compounds, ex339/em460 – biochemical, MLSMR library, data from DPM-DC assay, artefact control, profiling panel | actives 5.5% (n = 65,000) | fluorescence fold increase at 10 µM | AID 709 | compound autofluorescence, ex339/em460 nm, NADH buffer; active compounds read high; 1 = no-compound wells, NADH background;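 active means at 10 µM, mean starting fluorescence two-fold or more over control wells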;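 further: signal is the first read of a kinetic run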
Spn DPM-DC inh = S. pneumoniae DPM-DC inhibition. purified DPM-DC, PK/LDH coupled NADH fluorescence. actives 0.49% (n = 65,000). calls only at 10 µM;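 active means the 320 compounds with the highest percent inhibition in the single-dose primary screen, excluding strongly autofluorescent ones, cut at about 32% in these data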;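 further: kinetic rate of NADH fluorescence loss reporting ADP formed by the decarboxylase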
Abs 340nm = compound absorbs light at 340 nm | compound absorbance at 340 nm, fold over control | fold change at 10 µM | 65,000 tested, under 10 active;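 active means at 10 µM dose, initial 340 nm absorbance at least 2 fold that of control wells; inactive means change under 2 fold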;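 further: initial absorbance extrapolated from kinetic A340 decline of NADH oxidation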
PMK inhibit = S. pneumoniae PMK inhibition; purified PMK, PK/LDH-coupled NADH absorbance 340 nm; inhibition, % at 10 µM; actives 0.49% (n = 65,000);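 active means top-ranked compounds by inhibition in the single 10 µM screen, taking a fixed number of the strongest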;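 further: 0% = full reaction with DMSO carrier and 100% = background rate without enzyme reaction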
An asterisk follows results filed as active; i = inactive; . = not tested or not shown; + = active, no number. Compounds with a hit are over-represented: about 6.3% of the library has one in this group of screens.

SMILES | Spn MK inh | NADH enzymes | Fluor 339 460 | Spn DPM-DC inh | Abs 340nm | PMK inhibit
COc1ccccc1NC(=O)NCCCN1CCN(c2cccc(Cl)c2)CC1 | 6 | 2% | 1.1 | i | 1 | 3
COc1ccc(-c2cc3nc4n(c(=O)c3s2)CCOC4)cc1 | 0 | 2% | 2.4* | . | 1.1 | 4
Cc1cccc2cc(CN(CCN3CCCC3)C(=O)NC3CCCCC3)c(=O)[nH]c12 | 3 | 4% | 1.2 | i | 1 | 30*
O=c1cc(O)c2c(=O)[nH]c(=O)n(-c3ccccc3)c2[nH]1 | 4 | 10% | 1.1 | i | 1 | 25*
CCOc1ccc(NC(=O)c2oc3ccccc3c2NC(=O)C(C)C)cc1 | 1 | 3% | 1.2 | i | 1.1 | 7
CC(NC(=O)CSc1nc2ccccc2c(=O)n1CCCO)c1ccccc1 (stereo not given) | 0 | 6% | 1.1 | i | 1 | 18
O=C(NCc1cn2ccccc2n1)c1ccc(Br)o1 | 3 | 4% | 1.1 | i | 1 | 8
COC(=O)c1ccc(S(=O)(=O)N(Cc2cc3cc4c(cc3[nH]c2=O)OCO4)C2CCCCC2)cc1 | 10 | 6% | 3.6* | . | 1 | 2
COc1ccc(-c2cc(N3CCCC3)n3ncnc3n2)cc1 | 8 | 4% | 1.2 | i | 1 | 11
Cc1cc(-c2nc3ncccc3o2)ccc1NC(=O)CC(C)C | 4 | 3% | 2.2* | . | 1.1 | 2
CCCCN1C(=O)c2ccc(C(=O)Nc3c(N)n(CCCC)c(=O)n(C)c3=O)cc2C1=O | 6 | 3% | 1.1 | i | 1 | 0
Cc1cc(N2CCN(C)CC2)nc2ccc(NC(=O)CCC(=O)NCc3ccco3)cc12 | 7 | 13% | 3.5* | i | 1.1 | 6
CCC(C)NC(=O)CCC(=O)Nc1ccc2nc(N3CCOCC3)cc(C)c2c1 (stereo not given) | 0 | 4% | 5* | . | 1.1 | 8
Cc1ccccc1COc1ccc(/C(O)=C2/C(=O)C(=O)N(CCCn3ccnc3)C2c2ccco2)cc1 (stereo not given) | 0 | 2% | 1.1 | i | 1.1 | 7
CCOC(=O)C1=C(C)Nc2ccccc2N=C1NC(=O)CCCN1C(=O)c2ccccc2C1=O | 2 | 10% | 1.1 | i | 0.99 | 27*
N=c1c2c(-c3ccccc3)c(-c3ccccc3)oc2ncn1CCCN1CCOCC1 | 12 | 11% | 1.5 | i | 1.1 | 12
CCOC(=O)c1oc2ccccc2c1NC(=O)COc1cccc(OC)c1 | 3 | 8% | 2.9* | i | 1.1 | 11
COc1ccc(OC)c(CN2CCN(c3ccccc3OC)CC2)c1 | 51* | 24% | 0.96 | i | 1.1 | 13
CCCC(=O)Nc1ccc(-c2nc3cc(C)c(C)cc3o2)c(O)c1 | 10 | 9% | 2.2* | . | 1.2 | 7
CCOC(=O)N1CCN(C(=O)c2cc(C)c3c(C)nn(-c4ccccc4)c3n2)CC1 | 6 | 7% | 1.1 | i | 1 | 15
COCCCNC(=O)c1ccccc1NS(=O)(=O)c1ccc(C)cc1 | 5 | 3% | 1.3 | i | 0.97 | 3
COc1cccc(OCCCCCN2CCOCC2)c1 | 3 | 1% | 1.1 | i | 1.1 | 0
CCOc1ccc2cc(C#N)c(SCC(=O)NC(C)CC)nc2c1 (stereo not given) | 5 | 5% | 3.2* | i | 1 | 0
Cn1ncc2c(Nc3ccc(-c4ccccc4)cc3)ncnc21 | 0 | 16% | 3.1* | + | 1.1 | 13
COC(=O)Cn1c(=NC(=O)CSC(C)=O)sc2ccccc21 | 3 | 16% | 1.1 | + | 1.1 | 12
SMILES | Spn MK inh | NADH enzymes | Fluor 339 460 | Spn DPM-DC inh | Abs 340nm | PMK inhibit
CC(C)(O)P(C)(=O)c1ccccc1 (stereo not given) | 7 | 23% | 0.5 | + | 0.99 | 14
COc1cc2cc(C(c3nnnn3C3CCCC3)N3CCCCC3)c(=O)[nH]c2cc1OC (stereo not given) | 6 | 6% | 3.5* | . | 1.1 | 5
Cc1ccc(C)c(S(=O)(=O)Nc2ccccc2C(=O)Nc2cc(C)on2)c1 | 6 | 3% | 2.2* | . | 1.1 | 0
CCOC(=O)c1cnc(SCC(=O)N2CCN(C(=O)c3ccco3)CC2)nc1N | 0 | 8% | 1.1 | i | 1 | 25*
O=c1c2sc3nc(N4CCOCC4)c4c(c3c2ncn1Cc1ccco1)CCCC4 | 0 | 3% | 1.2 | i | 1 | 8
NC(=O)c1oc2ccc(Cl)cc2c1N | 7 | 9% | 3.9* | . | 1.1 | 11
Cc1nc(N)c(C#N)c(-c2ccccc2)c1C | 7 | 3% | 1.3 | i | 1.1 | 0
CCOc1ccc2nc(N3CCOCC3)nc(C)c2c1 | 5 | 5% | 3.8* | . | 1.1 | 4
CCNC(=O)CSc1nc2cc(OC)c(OC)cc2c(=O)n1CCC1=CCCCC1 | 6 | 7% | 1.1 | i | 1 | 14
Cn1cc(Cl)c(C(=O)N2CCN(c3ncccn3)CC2)n1 | 8 | 3% | 1.3 | i | 1 | 0
O=c1c(-c2ccccc2)coc2c(CN3CCCC3)c(O)ccc12 | 8 | 10% | 3.9* | . | 1.1 | 11
CCCOc1ccc(C2C(C(=O)OC)=CN(CCOC)C=C2C(=O)OC)cc1 | 7 | 7% | 2.6* | . | 1 | 17
CCCN(CCC)CCNC(=O)c1cc2c(=O)n(C)c3ccccc3c2n1C | 5 | 4% | 1.6 | . | 1 | 10
CCCOC(=O)c1cc(=O)[nH]c2ccccc12 | 0 | 6% | 2.3* | i | 1 | 11
O=C(c1cccn2c(=O)c3ccccc3nc12)N1CCN(Cc2ccc3c(c2)OCO3)CC1 | 1 | 2% | 5* | . | 1.1 | 3
Cc1[nH]c(C(=O)N2CCCCC2)c(C)c1C(=O)NC1CCCCC1 | 6 | 2% | 1.1 | i | 0.98 | 13
Cc1cc(=O)oc2cc(OCC(O)CN3CCc4ccccc4C3)ccc12 (stereo not given) | 0 | 9% | 4.2* | . | 1.1 | 17
COCCCn1c(=N)c(C(N)=S)cc2c(=O)n3cccc(C)c3nc21 | 2 | 9% | 1.9 | i | 0.99 | 19
O=C(NCC1CCCO1)c1ccccn1 (stereo not given) | 6 | 6% | 1.2 | i | 1 | 12
CCCC1C2CN(C(C)C)CC=C2C(C#N)=C(N)C1(C#N)C#N (stereo not given) | 8 | 13% | 4* | i | 1 | 6
Cc1cc(NCCN2CCOCC2)n2nc(C)c(-c3ccc(Cl)cc3)c2n1 | 0 | 8% | 2.4* | i | 1.1 | 14
CCCCNC(=O)c1cc2c(=O)n3cccc(C)c3nc2n(Cc2ccccc2)c1=N | 7 | 4% | 4* | . | 1.1 | 0
COc1cc2[nH]c(=O)n(CCCC(=O)N3CC=C(c4ccccc4)CC3)c(=O)c2cc1OC | 17 | 7% | 1.5 | i | 1.1 | 0
CCCc1cc(=O)n2c(nc3ccccc32)[nH]1 | 4 | 4% | 3.9* | . | 1 | 4
